# This is part of a sample that, as a whole, favours compounds with a hit. Of some 83,000 tested, about 20% had one in any assay.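 Cell lines were cultured in 96-well plates, exposed to a single compound concentration, and assessed for percent growth 48 hours later.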 A number with no mark means an inactive call. The source made the active and inactive calls. How the source made its calls: active means growth percent below 10; inactive means the rest.
# Assays:
# Assay in all cases: NCI-60 one-dose screen, 48 h (100 = growth as untreated, 0 = no growth, -100 = all killed)
# Details in all cases: 10 µM unless noted
# HCT-15 colon = system: HCT-15 colon
# HT29 colon = system: HT29 colon
# SNB-75 CNS = system: SNB-75 CNS
# SNB-19 CNS = system: SNB-19 CNS
# U251 CNS = system: U251 CNS
# PC-3 prostate = system: PC-3 prostate
# SK-MEL-5 melanoma = system: SK-MEL-5 melanoma
# UACC-62 melanoma = system: UACC-62 melanoma
# LOX IMVI melanoma = system: LOX IMVI melanoma
# SK-MEL-28 melanoma = system: SK-MEL-28 melanoma
# SK-MEL-2 melanoma = system: SK-MEL-2 melanoma
# EKVX NSCLC = system: EKVX NSCLC
# SN12C renal = system: SN12C renal
# UO-31 renal = system: UO-31 renal
# TK-10 renal = system: TK-10 renal
# ACHN renal = system: ACHN renal
# A498 renal = system: A498 renal
# CCRF-CEM leukemia = system: CCRF-CEM leukemia
# MOLT-4 leukemia = system: MOLT-4 leukemia
# CAKI-1 renal = system: CAKI-1 renal
SMILES,growth (HCT-15 colon),growth (HT29 colon),growth (SNB-75 CNS),growth (SNB-19 CNS),growth (U251 CNS),growth (PC-3 prostate),growth (SK-MEL-5 melanoma),growth (UACC-62 melanoma),growth (LOX IMVI melanoma),growth (SK-MEL-28 melanoma),growth (SK-MEL-2 melanoma),growth (EKVX NSCLC),growth (SN12C renal),growth (UO-31 renal),growth (TK-10 renal),growth (ACHN renal),growth (A498 renal),growth (CCRF-CEM leukemia),growth (MOLT-4 leukemia),growth (CAKI-1 renal)
COc1ccc(/C=C/C(=O)c2ccc(NC(=O)CSc3nnc(-c4ccc(Cl)cc4)n3-c3ccccc3)cc2)cc1,80.5%,98.7%,84.2%,96.2%,88.2%,84.5%,84.1%,74.6%,105%,104%,104%,89.4%,91.2%,79.8%,113%,103%,84.6%,94.9%,65.5%,–
CN(C)c1ccc(N2Cc3ccccc3OC3=C2C(=O)c2c(O)ccc(O)c2C3=O)cn1,-64.4% (active),-50.8% (active),0.378% (active),6.23% (active),-15.7% (active),-4.29% (active),-81.3% (active),-87.4% (active),-68.1% (active),-82.8% (active),-51.5% (active),-15.8% (active),-91.7% (active),-99.1% (active),-93.9% (active),-100% (active),-61.1% (active),-8.39% (active),-22.4% (active),–
O=C(NO)c1ccc(NCc2csc3ccccc23)cc1,39%,79.2%,56%,69.5%,57.4%,52.4%,74.4%,57.8%,71.6%,91.2%,84.1%,69.7%,59.4%,39.5%,59.1%,69.6%,57.1%,44.7%,43.1%,–
COc1cc(-c2n/c(=C\c3c(O)[nH]c4cc(Cl)ccc34)cc3c2=Nc2ccccc2-3)cc(OC)c1OC,93.7%,24.3%,36.1%,63.9%,23.8%,52.2%,27.2%,56.8%,34.3%,43%,72.9%,64.1%,78.4%,74.9%,63%,59.6%,94.5%,–,70.6%,69.1%
CCCC(CCC)NCC(O)c1cc(-c2ccc(C(F)(F)F)cc2)nc(C(F)(F)F)c1 (stereo not drawn),-62.4% (active),-74% (active),-3.88% (active),8.92% (active),-96.6% (active),-47.3% (active),-94% (active),-68.1% (active),-64.2% (active),-41.9% (active),-66.1% (active),-9.08% (active),-78.5% (active),-44.9% (active),-63.8% (active),–,-31% (active),-7.92% (active),-30.6% (active),-28.1% (active)
COc1ccccc1/C=N\NC(=S)Nc1ccc(F)cc1,50.8%,46.9%,84.4%,89.1%,62%,83%,85.1%,58.9%,78.4%,78.3%,81%,75.7%,81.1%,62.2%,97.5%,87.5%,–,89.2%,57.3%,88.5%
Cc1c(O)c(=O)n(-c2ccccc2)n1C,92.7%,103%,98.3%,106%,105%,92%,110%,98.7%,105%,111%,112%,120%,98.2%,79.6%,112%,96.5%,120%,118%,84.2%,107%
C=CCn1c(SCC(=O)Nc2ccc(/C(C)=N\O)cc2)nnc1-c1cc(-c2ccccc2)nc2ccccc12,50.8%,49.9%,58.3%,68.5%,59.1%,43.5%,48.4%,24.3%,-58.1% (active),86.7%,72.1%,55%,69.3%,40.6%,74.5%,38.4%,65.1%,18.2%,3.61% (active),–
